Screening results as filed in PubChem BioAssay.
USP28 inh: blocks human USP28 ubiquitin-rhodamine cleavage; purified USP28, Ub-rhodamine cleavage fluorescence, 30 min; inhibition, % at 25 µM; hit rate 3% among 47,000
USP17 block: blocks human USP17 ubiquitin-rhodamine cleavage; A8MUK1; purified USP17, Ub-rhodamine cleavage fluorescence, 3 h; inhibition, % at 50 µM; hit rate 6.5% among 47,000
USP10 inh: blocks human USP10 ubiquitin-rhodamine cleavage; hit rate 1.1% among 47,000; Q14694; inhibition, % at 20 µM; purified USP10, Ub-rhodamine fluorescence, 60 min; AID 1645856
Target sequence (Q14694 whole entry, looked up): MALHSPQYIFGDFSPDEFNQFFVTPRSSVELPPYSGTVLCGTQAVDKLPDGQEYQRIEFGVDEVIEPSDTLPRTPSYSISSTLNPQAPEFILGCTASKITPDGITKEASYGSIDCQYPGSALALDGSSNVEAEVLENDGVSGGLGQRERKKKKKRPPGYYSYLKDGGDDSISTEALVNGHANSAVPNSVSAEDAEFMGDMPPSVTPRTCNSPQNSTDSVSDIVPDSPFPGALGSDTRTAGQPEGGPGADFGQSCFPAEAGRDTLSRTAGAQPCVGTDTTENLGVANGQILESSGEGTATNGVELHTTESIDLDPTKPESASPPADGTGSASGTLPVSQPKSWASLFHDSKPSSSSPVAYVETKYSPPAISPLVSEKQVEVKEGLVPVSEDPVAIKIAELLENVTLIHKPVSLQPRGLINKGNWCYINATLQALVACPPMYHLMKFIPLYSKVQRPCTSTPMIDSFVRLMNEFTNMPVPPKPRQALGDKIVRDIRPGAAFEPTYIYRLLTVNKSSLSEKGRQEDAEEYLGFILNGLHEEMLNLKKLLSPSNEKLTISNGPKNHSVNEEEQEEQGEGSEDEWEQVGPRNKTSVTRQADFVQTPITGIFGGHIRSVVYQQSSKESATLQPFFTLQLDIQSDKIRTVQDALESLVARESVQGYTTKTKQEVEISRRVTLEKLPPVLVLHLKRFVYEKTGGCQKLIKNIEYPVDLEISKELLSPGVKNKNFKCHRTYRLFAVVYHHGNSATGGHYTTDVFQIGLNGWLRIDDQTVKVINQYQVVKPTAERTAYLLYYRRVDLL
USP7 block: inhibitors of human USP7 deubiquitinase; purified USP7, Ub-rhodamine cleavage fluorescence; Q93009; hit rate 0.3% among 47,000; inhibition, % at 20 µM; AID 1645854
USP30 block: blocks human USP30 ubiquitin-rhodamine cleavage. purified USP30, Ub-rhodamine cleavage fluorescence. inhibition, % at 25 µM. hit rate 5.3% among 47,000. AID 1645860
USP8 block: human USP8 deubiquitinase inhibition; P40818; purified USP8, Ub-rhodamine cleavage fluorescence, 30 min; inhibition, % at 20 µM; hit rate 4.2% among 47,000; AID 1645853
The depositor's hits bear a star; i = inactive; x = no result shown. Sampled rows, rich in hits. Any-hit rate of the full collection: about 13%. Cut-off read from the data, not from the text of the source: active = inhibition above about 30%; inactive = the rest.

SMILES	USP28 inh	USP17 block	USP10 inh	USP7 block	USP30 block	USP8 block
COc1cccc(-c2noc(NCCc3ccc(SC)cc3)n2)c1	31.8*	-5.1	7.8	1.1	-4.9	6.1
CN(C)S(=O)(=O)c1ccc(N2CCCC2)c(C(=O)Nc2ccc(-c3cn4ccsc4n3)cc2)c1	32.3*	52.0*	-6.1	0.2	38.0*	-3.4
Cc1cc2c3c([nH]c2cc1S(=O)(=O)Nc1ccc2c(c1)OCO2)CC(C)(C)CC3=O	12.7	23.3	12.4	1.1	5.3	2.0
Cc1ccc2nc(-c3ccc(NC(=O)COc4ccc5c(c4)OCO5)cc3)sc2c1	0.9	14.0	13.0	-1.8	2.9	26.1
Cc1nc2c(C)cccn2c(=O)c1NC(=O)COc1ccc(Cl)cc1	-8.2	11.2	-0.1	0.2	16.6	0.0
CCC(=O)N(C1CCOCC1)C1CCN(S(=O)(=O)c2ccc(C)cc2C)CC1	-11.4	-12.2	-2.3	0.1	-3.5	-34.3
Cc1nnc(-c2cccnc2N2CCN(C(=O)NCC(C)C)CC2)o1	3.9	-0.3	0.0	4.0	2.6	-8.2
CCCn1c(-c2ccccc2)nc2nc3ccccc3nc21	6.7	9.3	-0.7	1.9	-0.9	17.6
CCOC(=O)c1cc(C#N)c(NCc2ccccc2OC)nc1-c1ccccc1	-1.5	-2.1	10.3	5.6	-6.8	-7.8
CCOc1cc2[nH]c(=O)n(CCCC(=O)N3CCC(N4CCCCC4)CC3)c(=O)c2cc1OCC	-12.1	-4.2	1.0	2.2	-0.1	-5.5
COc1ccc(-c2nc3cnccc3o2)cc1NC(=O)c1cccc(F)c1	-9.4	49.3*	-2.5	2.5	-28.0	-1.5
COc1ccc(Cl)cc1S(=O)(=O)N1CCN(C(=O)c2cc(C)[nH]n2)CC1	-3.8	-5.4	-0.4	-1.2	-2.2	-4.3
O=C(COc1ccccc1-c1nnc(-c2ccccc2)o1)NCCCc1ccccc1	11.5	8.9	1.1	2.8	34.8*	11.5
CCc1ccc(OCC(=O)Nc2cccc(-c3nc4ccccc4s3)c2)cc1	-3.2	-7.1	4.9	2.7	36.4*	-7.2
C=C1CCC[C@]2(C)C[C@H]3OC(=O)C(CN4CCC(O)(c5ccc(Cl)cc5)CC4)[C@H]3CC12 (some centres undefined)	2.9	-5.7	9.6	-5.9	8.1	-3.8
Cc1cc(O)cc2cc3c(c(O)c12)C(=O)CCC3O (centres undefined)	-3.5	50.8*	-4.9	-48.7	-89.1	-140.2
Cc1ccc(NC(=O)c2oc3ccccc3c2NC(=O)COc2ccc(C)cc2)cc1	-1.8	2.3	7.8	1.0	3.4	-7.2
CC(=O)N1CCc2cc(S(=O)(=O)NC(Cc3ccccc3)C(=O)Nc3cccc(Cl)c3C)ccc21 (centres undefined)	70.3*	36.3*	54.8*	25.9	67.0*	47.3*
CC1CCC(NC(=O)C2CCCN2S(=O)(=O)c2ccc3nc(-c4ccccc4)[nH]c3c2)CC1 (centres undefined)	17.5	34.1*	9.4	2.4	-9.5	25.4
Cc1ccc(S(=O)(=O)N2CCC(C(=O)Nc3nnc(C)o3)CC2)c(C)c1	11.5	-2.8	4.7	4.7	37.4*	-109.5
O=c1cc(-c2ccc(O)c(O)c2)oc2cc(O[C@@H]3O[C@H](CO)[C@@H](O)[C@H](O)[C@H]3O)cc(O)c12	89.6*	83.6*	52.0*	36.1*	91.5*	26.8
CCOc1ccc(NC(=O)CSc2ccc(-c3ccncc3)nn2)cc1	-7.4	-9.0	0.7	0.9	1.6	-0.5
COc1cc(NC(=O)c2ccccc2)c(OC)cc1NC(=O)CCC(=O)N(c1ccccc1)c1ccccc1	18.2	62.5*	7.9	10.8	58.3*	-0.9
COc1cc(NC(=O)Cn2c(=O)n(-c3ccc(CC(=O)NCc4ccco4)cc3)c(=O)c3ccccc32)cc(OC)c1	9.4	3.8	23.0	4.1	9.5	22.0
CC(=O)c1cccc(S(=O)(=O)N2CCC(C(=O)Oc3ccc(-c4nnco4)cc3)CC2)c1	28.6	28.3	10.4	2.3	23.1	39.4*
SMILES	USP28 inh	USP17 block	USP10 inh	USP7 block	USP30 block	USP8 block
COc1ccc(CCNC(=O)c2ccccc2N2C(=O)N3CCc4c([nH]c5ccc(OC)cc45)[C@@]3(C)C2=O)cc1	-1.6	42.9*	2.1	4.7	40.6*	4.3
Cc1nc2ccccc2n1CC(=O)OCc1ccc(C#N)cc1	-18.2	-10.7	2.2	-4.6	-3.7	1.0
O=C(COC(=O)C(Cc1ccccc1)NC(=O)c1ccccc1)NCc1ccc2c(c1)OCO2 (centres undefined)	2.1	46.8*	4.8	-1.3	10.1	-6.2
CCc1nnc(NC(=O)CN(Cc2ccccc2)S(=O)(=O)c2ccc(Cl)cc2)s1	12.0	63.3*	12.8	0.3	55.5*	-26.1
COc1cc(OC)c2c(=O)cc(-c3ccccc3)oc2c1OC	3.5	1.0	3.2	2.9	36.8*	6.4
O=C(Nc1cc2c3c(c1)CC(=O)N3CCC2)c1ccc(F)cc1	9.1	-2.5	-1.2	-1.2	-29.1	32.6*
COc1ccc(S(=O)(=O)c2c(C(=O)N3CCC(C)CC3)cnc3ccc(F)cc23)cc1	10.7	18.7	0.6	5.6	19.6	0.0
O=C(Cc1ccc(-n2c(=O)c3ccccc3n(CC(=O)Nc3cc(Cl)cc(Cl)c3)c2=O)cc1)NCCc1ccccc1	-7.7	-2.3	-0.1	7.1	-87.8	29.9
CC(C)c1nc(N2CCCC2=O)sc1C(=O)Nc1ccc(F)cc1	31.8*	4.0	0.8	-0.6	-4.8	19.6
COc1ccc(C(=O)Nc2cc(-c3ccccn3)no2)c(C)c1	8.3	18.4	-0.2	-1.8	0.3	0.6
O=C(Cc1csc(-c2cccc(Br)c2)n1)NCc1ccc(C(=O)O)cc1	2.8	6.0	-1.4	2.3	-7.6	-0.5
COc1ccc(/C=C/C(=O)Nc2ccc(OC)nc2)cc1	17.1	22.7	-5.7	0.1	-44.8	-14.2
Cc1nc2c(c(-c3ccc(O)cc3)n1)CCNCC2	-1.3	12.6	-6.6	-2.5	-10.5	45.7*
CCN1C(=O)c2ccccc2C(=O)[C@@]2(C)CN(C)C[C@@H]12	8.2	20.4	-1.5	0.9	24.1	15.1
Cc1nc2nc3ccccc3n2c(C)c1C/C=C/c1ccccc1	13.0	15.1	4.0	6.9	27.5	25.4
O=C(/C=C/c1ccc2c(c1)OCO2)NCc1ccc2c(c1)OCO2	21.5	25.3	0.0	0.8	32.5*	-2.4
COc1ccc(-c2nnc(NC(=O)c3cccc(SC)c3)o2)cc1	0.0	-45.1	12.0	7.9	14.6	-116.4
Cc1ccc(CNC(=O)CCCn2c(=O)c3ccccc3n(Cc3cccc(F)c3)c2=O)cc1	0.4	39.1*	4.2	-0.6	-0.7	20.8
O=C(Cn1c(=O)c2ccccc2n(CC(=O)Nc2ccc(Br)cc2)c1=O)NCc1ccco1	15.2	31.1*	23.0	5.2	21.1	44.1*
Cc1ccc(Cc2nc(-c3ccc(-n4ccnc4)nc3)no2)cc1	25.4	12.0	-0.8	-12.4	12.0	4.5
COC1=C(C)C(C)(O)c2[nH]c3ccccc3c2C1=O (centres undefined)	6.0	41.6*	-2.8	1.9	-3.6	0.0
O=C(Cc1ccc2c(c1)CCO2)Nc1ccc(-c2cn3ccsc3n2)cc1	13.7	36.2*	3.9	-26.8	28.0	-12.3
O=C(NCc1ccc(F)cc1)Nc1ccc(-c2nnc(-c3ccccc3)o2)cc1	x	71.8*	5.3	6.6	x	4.0
CN(C)c1ncccc1CN1CCOC(c2c(C(N)=O)sc3ccccc23)C1 (centres undefined)	-2.4	2.0	1.4	2.8	8.3	11.7
Cc1ccc(Cn2nnc(C(=O)NCc3ccco3)c2-n2cccc2)cc1	57.5*	20.5	1.1	-5.3	-30.9	22.6
